# PubChem BioAssay (NCI)
# Compounds without any hit were thinned out: in the full panel of roughly 83,000, 20% have a hit.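 Interpretation: 100, growth as untreated; towards 0, rising growth inhibition; 0, no net growth; 0 to -100, cell death. Compounds scoring below 10 were considered active.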 Values without a mark were called inactive. Active and inactive are the calls of the source.
# Assays:
# Test in all cases: NCI-60 one-dose screen, 48 h (100 = growth as untreated, 0 = no growth, -100 = all killed)
# Settings in all cases: 10 µM unless noted
# [1] = system: DU-145 prostate
# [2] = system: K-562 leukemia
# [3] = system: MALME-3M melanoma
# [4] = system: MDA-MB-231 breast
# [5] = system: RXF 393 renal
# [6] = system: SF-268 CNS
# [7] = system: SF-295 CNS
# [8] = system: SF-539 CNS
# [9] = system: UACC-257 melanoma
# [10] = system: M14 melanoma
# [11] = system: HCT-15 colon
# [12] = system: HT29 colon
# [13] = system: SNB-75 CNS
# [14] = system: SNB-19 CNS
# [15] = system: PC-3 prostate
# [16] = system: SK-MEL-5 melanoma
# [17] = system: UACC-62 melanoma
# [18] = system: LOX IMVI melanoma
# [19] = system: SK-MEL-28 melanoma
# [20] = system: U251 CNS
Structure (SMILES),growth [1],growth [2],growth [3],growth [4],growth [5],growth [6],growth [7],growth [8],growth [9],growth [10],growth [11],growth [12],growth [13],growth [14] [%],growth [15],growth [16],growth [17],growth [18],growth [19],growth [20]
COc1ccc(-n2c(C)nc3c(c(C)nn3-c3ccccc3)c2=O)cc1,0.999% (active),8.9% (active),63.7%,31.9%,19.7%,30.3%,3.34% (active),-1.28% (active),60%,10.4%,7.97% (active),-15.6% (active),26.7%,60.7,26.7%,-17.1% (active),51.6%,16.6%,67.4%,–
CC(C)n1cc2c(N)ncnc2n1,128%,98.5%,86.3%,109%,115%,106%,102%,105%,121%,107%,106%,101%,81.6%,–,106%,108%,92.9%,108%,152%,106%
CCNS(=O)(=O)c1ncnc2nc[nH]c12,102%,109%,116%,119%,122%,132%,109%,95.9%,126%,119%,94.3%,114%,122%,–,85.2%,113%,94.7%,22%,143%,-14% (active)
COC1/C=C\OC2(C)Oc3c(C)c(O)c4c(O)c(c(CN(C)CCO)c(O)c4c3C2=O)NC(=O)/C(C)=C\C=C/C(C)C(O)C(C)C(O)C(C)C(OC(C)=O)C1C (stereo not given),116%,92.3%,84.2%,108%,98.5%,97.3%,113%,91.1%,105%,105%,104%,140%,83.2%,–,97.2%,108%,97.6%,94.9%,–,109%
O=C1/C(=C\c2cn(C(=O)c3ccc(Cl)cc3)c3ccccc23)c2ccccc2N1c1c(Cl)cccc1Cl,120%,115%,106%,103%,151%,99.9%,127%,104%,123%,104%,66.3%,103%,82.3%,–,71.9%,107%,95.4%,97.7%,113%,88.4%
Cc1ccc2c(c1)C(=O)c1c-2c(OCCCN(C)C)nc2ccccc12,34.3%,-59.4% (active),-71.7% (active),-22.7% (active),30.1%,30.8%,60%,14.4%,69.5%,-82.2% (active),-17.8% (active),-33% (active),38.5%,–,18.6%,28.5%,-66% (active),-71.9% (active),-54% (active),4.38% (active)
CCN(CC)CCCNc1cc(OC)cc2nc3cc(Cl)ccc3nc12,0.94% (active),-56.5% (active),-84.7% (active),-25.9% (active),-10.9% (active),-35.5% (active),18.1%,-77.6% (active),-79.7% (active),-94.2% (active),-11.9% (active),-9.49% (active),-2.74% (active),–,2.49% (active),-99.5% (active),-80.6% (active),-58.7% (active),-79.1% (active),4.3% (active)
CN(C)c1ccc(/C=C(\C#N)c2nc3ccccc3s2)cc1,120%,119%,111%,106%,116%,102%,92.9%,100%,93.5%,110%,106%,100%,89.4%,–,105%,98.4%,101%,113%,119%,106%
CCCCCCCCCc1cc(CN2CCCCC2)c(O)c(CN2CCCCC2)c1,66.4%,31.8%,75.1%,30.9%,78.3%,71.7%,64.6%,60.9%,58.8%,68.3%,52.3%,40.5%,60.6%,–,53.7%,40%,72.9%,48.6%,–,45.1%
OCC1C2C=CC(C2)C1CO (stereo not given),106%,112%,105%,103%,113%,106%,104%,126%,101%,99.9%,110%,97.6%,75.8%,–,79.5%,130%,107%,101%,107%,100%
C[C@H](CCC(=O)O)[C@H]1CC[C@H]2[C@@H]3CC[C@@H]4/C(=C\c5ccco5)C(=O)/C(=C\c5ccco5)C[C@]4(C)[C@H]3CC[C@]12C,66.5%,30%,58.1%,107%,45.1%,80.6%,70.6%,76.3%,51.6%,52.5%,28.5%,59.6%,101%,79,52.6%,47.4%,17.2%,31.6%,44.3%,–
CC(=O)CC(C)(C)c1ccc(Cl)cc1,108%,101%,108%,106%,98%,95.7%,101%,102%,101%,96.8%,101%,98.1%,81.9%,–,93.6%,108%,101%,97.3%,115%,98.7%
Cc1cc(=O)oc2cc(Oc3nc(-c4cccs4)cn4c(-c5cccs5)cnc34)ccc12,55.4%,81.6%,39.1%,63.2%,63.6%,76.3%,47.5%,60%,48.2%,67.5%,72.9%,46.6%,35.6%,–,53%,42.5%,71.1%,38.4%,–,47.5%
Nc1cc2ccncc2c2ccccc12,75.4%,112%,97.6%,64.1%,81.5%,75.6%,69.3%,79.1%,103%,94.7%,75.1%,65.2%,116%,–,83.1%,76.9%,60.7%,50.8%,103%,81.1%
CCCCCCCCCCNC(=O)CCl,91.1%,85.3%,87.9%,90.4%,75.3%,82.2%,102%,84.1%,84.3%,83.9%,72.4%,84.2%,45.5%,–,66.1%,72.9%,73.8%,50.9%,–,69.8%
COc1ccc(-c2nn(-c3ccccc3)cc2/C=C2\SC(=O)NC2=O)cc1,109%,86.7%,112%,84.4%,114%,96.9%,92%,96.8%,110%,102%,89.4%,114%,66.3%,89.2,99.6%,83.1%,89.2%,59%,112%,–
Cc1cc(-c2nc3ccccc3s2)ccc1NC(=O)COc1ccc(Cl)cc1,130%,93.7%,106%,96.9%,139%,109%,120%,105%,120%,100%,92.7%,101%,84.4%,–,83.2%,98.8%,96.1%,94.5%,–,94.1%

Structure (SMILES),growth [1],growth [2],growth [3],growth [4],growth [5],growth [6],growth [7],growth [8],growth [9],growth [10],growth [11],growth [12],growth [13],growth [14] [%],growth [15],growth [16],growth [17],growth [18],growth [19],growth [20]
C/C=C/C(N)=O,106%,109%,99.7%,108%,108%,104%,106%,101%,108%,95.5%,96.9%,102%,90.6%,–,93.9%,96.7%,105%,99.3%,93%,104%
O=C1C(=O)N(CCCCn2cc(CO)nn2)c2ccccc21,108%,98.4%,97.7%,98.2%,99.7%,101%,102%,101%,105%,94.5%,102%,103%,72.3%,99.5,98.3%,101%,99.3%,92.1%,109%,–
COc1c(Cl)cc(Cl)cc1Cl,111%,96.2%,143%,92.2%,121%,107%,103%,111%,122%,116%,116%,108%,116%,103,111%,109%,100%,107%,127%,–
Clc1nc(Cl)c2c3c(sc2n1)CCCC3,-55.3% (active),-33.2% (active),45%,62.4%,-19.4% (active),26.1%,104%,105%,81.2%,21.1%,26.7%,11.3%,89%,–,63.8%,50.8%,92.9%,13.4%,55.1%,49.7%
CCCCCCCCCCCCCCCC(=O)OCC1OC(n2cnc3c(=S)nc(N)[nH]c32)C(OC(=O)CCCCCCCCCCCCCCC)C1OC(=O)CCCCCCCCCCCCCCC (stereo not given),39.8%,15.9%,82.6%,47.4%,164%,67.2%,21.1%,79.9%,88.7%,34.1%,55.1%,37.7%,78.2%,–,78.8%,96.7%,31.7%,21.7%,130%,83.7%
O=S(=O)(Nc1ccc(Cl)cc1Cl)c1ccc(-c2cnc(C3CC3)o2)cc1,8.88% (active),10.9%,37.7%,44.2%,-10.7% (active),53.6%,1.37% (active),-13.5% (active),55.4%,10.8%,24.3%,1.27% (active),5.51% (active),43.6,28.1%,8.59% (active),–,43.3%,55.3%,–
Nc1cc(-c2nc3sccn3c2-c2ccnc(NCCCNS(=O)(=O)c3ccc(F)cc3)n2)ccc1F,58.6%,26.8%,37.1%,62.5%,52.1%,62%,67.5%,73.2%,57.9%,31%,28.3%,17.8%,68.7%,88,–,27.2%,21.2%,34.1%,50.7%,–
NS(=O)(=O)N(c1cc(C(F)(F)F)cc(C(F)(F)F)c1)C1CCN(Cc2ccc(F)cc2)CC1,99%,26.1%,29%,67.7%,41.7%,79.9%,81.6%,83.1%,62.1%,46.6%,24.4%,8.44% (active),55.3%,–,34.2%,32.2%,57.1%,68.9%,82.1%,59.8%
Cc1nn(-c2ccccc2)c2nc(C)n(-c3ccc(Br)cc3)c(=O)c12,8.77% (active),9.29% (active),45.9%,50.3%,-15.8% (active),51.2%,4.98% (active),-5.52% (active),60%,9.88% (active),17.4%,-15.7% (active),-6.84% (active),47.5,26.4%,5.34% (active),38.7%,45.6%,69.3%,–
O=C(/C=C/c1ccc(Cl)cc1)c1ccc(O)c(CN2CCN(c3cc4c(cc3F)c(=O)c(C(=O)O)cn4C3CC3)CC2)c1,63.5%,50.7%,59.8%,77.2%,45.4%,42%,45%,53.5%,90.2%,52.6%,45.4%,33.8%,4.51% (active),33.2,47.3%,29.8%,38.2%,38.6%,62.1%,–
O=C1NC(=O)C(CC(=O)n2c(-c3ccccc3)nc3ccccc32)C(=O)N1,108%,106%,116%,98.9%,101%,99%,97.3%,95.1%,112%,108%,100%,111%,71.1%,89.6,100%,101%,94.3%,97.2%,108%,–
COc1ccc(-c2cc(C(=O)N=Nc3c(O)[nH]c4ccccc34)no2)cc1,104%,90.7%,102%,96.9%,102%,99.4%,102%,100%,114%,101%,104%,99.5%,66.5%,91.5,97.5%,98.9%,100%,99.7%,109%,–
CCN(CC)CC(O)CNc1c2ccc([N+](=O)[O-])cc2nc2cc(OC)c(OC)cc12 (stereo not given),-29.9% (active),3.2% (active),-82% (active),-71.9% (active),-43.4% (active),-35.2% (active),-8.54% (active),-35.7% (active),-33.5% (active),-56.7% (active),11.9%,-48.7% (active),-94.6% (active),–,-53.4% (active),-78.3% (active),-77.6% (active),-40.2% (active),-11.9% (active),-16.2% (active)
COc1ccc(OCC(=O)Nc2ccc(-c3nc4ccccc4s3)cc2C)cc1,110%,59.5%,100%,85.7%,115%,94.3%,99.8%,89.6%,109%,89.9%,85.9%,91.7%,83.4%,–,75.9%,70.8%,83.2%,89%,107%,96.2%
CNC(=O)c1cc(Oc2ccc3nc(NC(=O)Nc4ccc(N5CCC(N(C)C)CC5)cc4)sc3c2)ccn1,74.1%,2.09% (active),56.1%,85.6%,61.5%,84.7%,98.9%,73.4%,105%,94%,74.8%,20.1%,86.4%,–,95.1%,86.1%,99.2%,69.9%,87.7%,57.6%
COCCCN=C(N)c1ccc(NC(=O)c2ccc(C(=O)Nc3ccc(C(N)=NCCCOC)cc3)cc2)cc1,148%,66.8%,75.5%,112%,142%,103%,93.7%,98.5%,121%,80.3%,118%,110%,86.4%,–,125%,78.3%,91%,120%,226%,99.1%
